The list is not random: actives were taken first. Their share in the collection is about 7.5%.
NPC1 prom act: activators of NPC1 promoter; Huh7 NPC1 promoter luciferase reporter, 24 h; Potency, µM (top dose mostly 9.22 µM), for the others: top-dose activation, most hits filed as activators; 320,000 compounds, 2.4% hits; AID 485313; further: % of control where 0% means no effect; nearly all actives have a fitted effect of over 60% in size
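Cells: Huh7 expressing luciferase under the NPC1 promoter, 1500/well. Seeded 2 h, compound added, incubated 24 h at 37 °C. Luciferase reagent, 10 min ambient, then luminescence.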
Luc counter: counter-screen: inhibitors of Kinase-Glo firefly luciferase; Q27757; Potency, µM (titrated, usually from 38.3 µM), for the others: at the highest dose activity change, negative = inhibition, hits mostly inhibitors; 200,000 compounds, 0.28% hits; Kinase-Glo luciferase, ATP luminescence, 8 min; further: on the % scale 0 is the no-effect control and ±100 the full control effect; nearly all actives have a fitted effect of over 60% in size
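Recombinant Kinase-Glo luciferase, 10 uM ATP (linear range), luciferin; imidazole pH 7.2 / KCl / MgCl2 / Tween / BSA buffer; 8 min RT; luminescence.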
SMN2 splice up: increases expression of the SMN2 splice variant; HEK293 SMN2-luciferase splicing reporter, luminescence, 30-36 h; Potency, µM (highest dose often 46.1 µM), without a hit: top-dose activity change, positive = activation, most hits filed as activators; 210,000 compounds, 2.8% hits; further: % of control where 0% means no effect; nearly all actives have a fitted effect of over 55% in size
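HEK293 cells carry an SMN2 minigene-luciferase reporter in which exon 7 inclusion puts luciferase in frame. Cells were seeded at 2000 cells/well, attached for 10-12 hours, then exposed to compounds for 30-36 hours at 37C before ONE-Glo luminescence.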
Rab9 prom act: activators of Rab9 promoter; 320,000 compounds, 2.8% hits; Huh7 Rab9 promoter-luciferase reporter, luminescence, 24 h; AID 485297; Potency, µM (series often up to 9.22 µM), inactives show top-dose activation, negative = inhibition, most hits filed as activators; further: % of control where 0% means no effect; nearly all actives have a fitted effect of over 60% in size
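Cells were plated at 1500 per well in reduced-serum medium with 10% FBS and left 2 h. Compound in DMSO was then added for 24 h at 37 °C. Reporter signal was read by luminescence after 10 min with luciferase detection reagent.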
FLuc counter: inhibits or activates purified firefly luciferase, miR-21 counter-screen. purified FLuc, Km substrates, luminescence inhibition. P08659. 360,000 compounds, 6.9% hits. Potency, µM (series often up to 57.5 µM), for inactives: at the top dose activity change, negative = inhibition, most hits filed as inhibitors;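 further: plate controls were vehicle for no effect and reference inhibitor for full effect; nearly all actives have a fitted effect of over 55% in size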
Target sequence (P08659 whole entry, looked up): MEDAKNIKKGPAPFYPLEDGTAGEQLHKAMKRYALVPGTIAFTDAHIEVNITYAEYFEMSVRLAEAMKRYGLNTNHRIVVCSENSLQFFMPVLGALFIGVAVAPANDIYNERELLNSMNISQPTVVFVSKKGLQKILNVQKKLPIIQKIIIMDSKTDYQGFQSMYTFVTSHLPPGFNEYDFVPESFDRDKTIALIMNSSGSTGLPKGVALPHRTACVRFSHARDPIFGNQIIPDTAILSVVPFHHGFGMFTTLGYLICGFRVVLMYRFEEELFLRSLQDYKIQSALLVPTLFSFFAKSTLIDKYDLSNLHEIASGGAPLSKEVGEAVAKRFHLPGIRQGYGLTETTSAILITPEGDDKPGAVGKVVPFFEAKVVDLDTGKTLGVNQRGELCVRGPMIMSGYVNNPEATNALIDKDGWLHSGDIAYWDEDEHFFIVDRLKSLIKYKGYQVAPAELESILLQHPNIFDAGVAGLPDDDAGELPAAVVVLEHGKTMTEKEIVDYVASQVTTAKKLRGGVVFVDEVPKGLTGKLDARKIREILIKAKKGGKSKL
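Purified P. pyralis luciferase, 10 nM final, with Km-level 10 uM D-luciferin and 10 uM ATP in 50 mM Tris acetate pH 7.5, 10 mM Mg acetate, 0.01% Tween-20, 0.05% BSA; 6-point qHTS titration about 60 µM downward; luminescence read.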
ELG1 genotoxic: induces genotoxicity in HEK293T cells with luciferase-tagged ELG1 | HEK293T ELG1-luciferase reporter, luminescence, 16 h | Potency, µM (top dose mostly 46 µM), for the others: at the highest dose activity change, positive = activation, actives largely listed as activators | 330,000 compounds, 1.3% hits | AID 504466; further: % of control where 0% means no effect; nearly all actives have a fitted effect of over 60% in size
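Reporter readout depends on ELG1 protein level, which increases with genetic stress. After 16 hr compound exposure at 37 °C, luciferase activity was quantified using ONE-Glo.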
* = called active by the depositor; ? = inconclusive; nt = no result given; [ ] = remark or other dose. The call rests on the fitted dose curve; in most records, active means well fitted curve in the direction sought with a large enough effect; inconclusive means small, poorly fitted or top-dose-only effect, or another doubt; inactive means no such curve, though single readings can be large; an effect the other way counts as inactive or inconclusive. Potency means the concentration at half of the fitted maximal effect.

SMILES | NPC1 prom act | Luc counter | SMN2 splice up | Rab9 prom act | FLuc counter | ELG1 genotoxic
CCCc1cc(C(=O)Nc2cc(Br)ccc2O)no1 | 16% | 3% | ? | 25% | ? | 13µM*
O=C1OC(c2ccc(F)cc2)=N/C1=C\c1ccc(Br)o1 | -11% | 0% | 8% | -1% | 6µM* | 0%
COc1cccc([C@@H]2Oc3ccc(Br)cc3C(=O)[C@H]2O)c1 | nt | 3% | ? | nt | nt | nt
C/C(=N/NC(=O)c1ccncc1)c1c[nH]c2ccccc12 | -2% | -2% | -5% | 2% | -7% | 3%
O=C(N/N=C/c1ccc(N2CCOCC2)cc1)c1ccc(NS(=O)(=O)c2cccs2)cc1 | 1% | 2% | -3% | 0% | 7.6µM* | -1%
CCCn1c(C)cc(C(=O)Cn2nnc3ccccc3c2=O)c1C | 1µM* | 0% | 13µM* | 0.89µM* | 4.3µM* | ?
Cc1cc(C)c(S(=O)(=O)Cc2ccccc2)c(Cl)n1 | 1% | nt | nt | 0% | -1% | -1%
COc1ccccc1OCCSc1nnnn1-c1ccc(C)cc1 | 15% | 3% | ? | -5% | 17µM* | ?
COc1ccc2cc(C(=O)N(C)CC(=O)Nc3ccccc3Br)ccc2c1 | 11% | nt | nt | 26% | 21µM* | 1%
Cc1ccccc1C(=O)NCCSc1ccccc1 | 3.5µM* | -6% | 13µM* | 2.8µM* | 9.5µM* | 7.3µM*
COCCNC(=O)c1ccc(Cn2c(SCC(=O)NC(C)C)nc3ccccc3c2=O)cc1 | nt | nt | nt | nt | -1% | nt
O=C(Nc1ccc2nn(-c3ccccc3)nc2c1)c1cccnc1 | 3.5µM* | -2% | -4% | ? | ? | 11%
CN(C)CCNC(=O)c1ccc(-n2c(=O)c(=O)[nH]c3ccccc32)cc1 | nt | 0% | nt | nt | nt | nt
Cc1cc(C)cc(NC(=O)CCc2nnc3n(CC(C)C)c(=O)c4ccccc4n23)c1 | nt | nt | -10% | nt | -2% | nt
Cc1cc(C(=O)Cn2nc(C(=O)O)c3ccccc3c2=O)c(C)n1-c1ccc(F)cc1 | 21% | 0% | ? | 20% | 2.7µM* | ?
Cn1c(=O)c2c(ncn2CC(=O)N/N=C/C=C\c2ccccc2[N+](=O)[O-])n(C)c1=O | -1% | nt | nt | -6% | -1% | 3%
Cc1nc2ccc(NC(=O)c3cc(Cl)ccn3)cc2s1 | 0.71µM* | nt | nt | 0.5µM* | 1.5µM* | 1.3µM*
CCCSc1nsc(NC(=O)CC)n1 | 0.28µM* | ? | nt | 0.11µM* | 0.67µM* | ?
Cc1cc(C(=O)NCCC2=CCCCC2)c(C)o1 | 1µM* | -1% | 11µM* | 10µM* | ? | ?
COc1cccc(NC(=O)CN(C)C(C)C(=O)N2CCCCC2)c1 (stereo unspecified) | nt | nt | nt | nt | nt | 0%
O=C(/C=C/c1ccc2c(c1)OCO2)Nc1nc(-c2ccc(F)cc2F)cs1 | -7% | 1% | -82% | -12% | 1% | 8%
COc1ccc(C(=O)Nc2ccc(S(=O)(=O)N3CCOCC3)cc2)cc1OC | 0% | 2% | 13% | -6% | 2% | 0%
CC(C)(C)NC(=O)c1ccc(NC(=O)CSc2ccccc2)cc1 | -1% | 2% | 7% | -5% | -3% | 3%
COc1ccc(N=Nc2nc(-c3ccccc3)c(-c3ccccc3)[nH]2)cc1 | 0% | -1% | 2%[1.84 µM] | -4% | 9.5µM* | -8%
COc1ccc(C(=O)Cc2nnc(C)s2)c(OC)c1 | 17% | 0% | ? | ? | ? | ?
O=C(Nc1ccccc1C(=O)O)c1cccc(NC(=O)c2ccco2)c1 | 4% | nt | nt | 13% | 15µM* | -1%
CC(C)c1ccc(NC(=S)N2CCN(C)CC2)cc1 | 20% | nt | nt | 26% | ? | ?
Fc1ccc(-c2csc(N3CCSCC3)n2)cc1 | 6% | 5% | -11% | 21% | 17µM* | 0%

Bioassay records as filed in PubChem BioAssay.
